High-throughput results (PubChem)
Cruzain noTriton = blocks cruzain activity in detergent-free assay | P25779 | purified cruzain, Z-FR-AMC fluorescence, no detergent | Potency, µM, usual class: inhibitors | 2.3% of 200,000 active | AID 1476; also: nearly all actives have a fitted effect of over 40% in size
Target sequence (P25779 123-467 limits assumed): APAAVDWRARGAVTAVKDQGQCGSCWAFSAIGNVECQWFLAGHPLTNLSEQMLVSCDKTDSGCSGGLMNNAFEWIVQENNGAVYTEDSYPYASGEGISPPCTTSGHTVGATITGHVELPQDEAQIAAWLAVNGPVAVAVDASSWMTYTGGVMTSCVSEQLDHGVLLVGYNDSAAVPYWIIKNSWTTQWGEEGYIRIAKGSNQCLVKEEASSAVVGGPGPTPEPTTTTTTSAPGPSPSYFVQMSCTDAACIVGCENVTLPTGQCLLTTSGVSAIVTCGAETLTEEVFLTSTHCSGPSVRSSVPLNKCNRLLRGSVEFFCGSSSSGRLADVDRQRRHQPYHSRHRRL
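Detergent-free condition (0.00005% Triton X-100) in acetate buffer pH 5.5 with DTT. 1.5 nM enzyme and compound were pre-mixed 15 min, then 2 uM Z-FR-AMC substrate added; reaction progress from fluorescence change between first and third reads (60 s).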
Cruzain inh Det = cruzain (T. cruzi) inhibition with detergent. Potency, µM, actives largely listed as inhibitors. 0.43% of 200,000 active. purified cruzain, Z-FR-AMC fluorescence, 0.01% Triton. P25779; also: nearly all actives have a fitted effect of over 40% in size
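Z-FR-AMC hydrolysis (2 uM substrate) by cruzain (1.5 nM) monitored kinetically at ex 360/em 450 nm after 15 min room-temperature compound exposure; 0.01% Triton X-100, pH 5.5, 5 mM DTT.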
Each line names hits and unclear results; the compound was inactive in the other large screens; ! = not confirmed by another sample. Most compounds without a hit are left out; they make up all but 2.6% or so of the library. Calls follow the shape of the dose curve; as a rule, active = well fitted curve in the direction sought with a large enough effect; inconclusive = small, poorly fitted or top-dose-only effect, or another doubt; inactive = no such curve, though single readings can be large; an effect the other way counts as inactive or inconclusive.

Clc1nc2ccccc2cc1/C=N/Nc1nc2ccccc2[nH]1	Cruzain noTriton inconclusive, Cruzain inh Det 28.2µM
CCCc1ccc(-c2cc(C(=O)Nc3ccc([N+](=O)[O-])cn3)c3ccccc3n2)cc1	Cruzain noTriton 25.1µM
Cc1ccc(Cc2nnc3n(-c4ccccc4)nc(C(=O)c4ccccc4)n3c2=O)cc1	Cruzain noTriton 25µM
CCOc1c(Br)cc(/C=N\NC(=O)c2ccccc2)cc1OC	none
COc1ccc(N2CCN(C(CNC(=O)CC(C)C)c3ccc4c(c3)OCO4)CC2)cc1 (stereo unspecified)	none
Cc1ccc(C)c(OCCn2cc(/C=C(\C#N)C(=O)NCc3ccco3)c3ccccc32)c1	Cruzain noTriton inconclusive
Cc1ccc(S(=O)(=O)c2c(Nc3cc(C)ccc3C)sc(C(=O)c3ccc4c(c3)OCO4)c2N)cc1	none
c1cncc(-c2nc(-c3ccc4c(c3)OCO4)cs2)c1	none
COc1ccc(OC)c(NC(=O)N2c3ccccc3Sc3ccccc32)c1	Cruzain noTriton inconclusive
O=C(NCc1ccc2c(c1)OCO2)C1CCN(S(=O)(=O)N2CCCCC2)CC1	none
Cc1ccc(CCNC(=O)c2cnc3c(-c4ccc(F)cc4)c(C)nn3c2C)cc1	none
CC(C)Cn1c(=O)c2sccc2n2c(CCCC(=O)N3CCN(c4ccc(F)cc4)CC3)nnc12	none
COc1ccc2nc(N3C(=O)/C(=C/c4ccccc4)NC3=S)sc2c1	Cruzain noTriton 13µM
CCc1nnc(NC(=O)c2ccc(COc3ccccc3)o2)s1	Cruzain noTriton inconclusive
COc1cccc(-c2nn(-c3ccccc3)cc2C(=O)n2nnc3ccccc32)c1	Cruzain noTriton 31.6µM
O=C(N/N=C/c1cccs1)c1n[nH]c2c1CCC2	none
Cc1cc(NC(=O)Nc2nnc(N3CCCCCC3)s2)ccc1Br	none
COc1cc(OC)c(NC(=O)CCc2c(C)nc3ncnn3c2C)cc1Cl	none
COc1ccc(OCCn2c(C(C)Oc3ccccc3)nc3ccccc32)cc1 (stereo unspecified)	none
CCCN1C(=O)c2ccccc2CC1(C)C(=O)NC1CCCCC1 (stereo unspecified)	none
Cc1ccc(S(=O)(=O)N2CCCc3cc(NC(=O)c4ccc(C(C)(C)C)cc4)ccc32)cc1	Cruzain noTriton 3.2µM
Cc1cccc(C)c1OCC(=O)N/N=C/c1ccncc1	none
N#Cc1c(-c2ccco2)nc(SCC(=O)Nc2cccc(Cl)c2)[nH]c1=O	none
O=C(N/N=C/c1cc2ccccc2nc1Cl)/C(=C/c1cccs1)NC(=O)c1ccccc1	Cruzain noTriton 25.1µM
O=C(N/N=C/c1ccc(OCCCF)cc1)c1cc(OCC(F)(F)F)ccc1OCC(F)(F)F	Cruzain noTriton 25.1µM
Cc1c(-c2nc(N)nc(C3CC3)c2C)nc(N)nc1C1CC1	none
Cc1ccc2sc3ccc(NC(=O)c4ccccc4Cl)cc3c(=O)c2c1	Cruzain noTriton 25.1µM
CCOC(=O)CNCCC(=O)c1ccc(Br)cc1	Cruzain noTriton 10µM, Cruzain inh Det 25µM
N#Cc1nc(-c2cccc3ccccc23)oc1NCCN1CCOCC1	none
Cc1nc2c(c(C)nn2-c2ccccc2)c(C)c1CCC(=O)Nc1ccc(F)cc1	none
O=C(CNC(=O)c1ccc([N+](=O)[O-])cc1)N/N=C\c1ccc(OC(=O)c2ccccc2)cc1	Cruzain noTriton 7.9µM
COc1ccc(OC)c(NC(=O)CC(=O)Nc2ccc3nc4n(c(=O)c3c2)CCCCC4)c1	Cruzain noTriton inconclusive
COc1ccc2cc(CNc3ccc(C)cc3)c(=O)n(CC(=O)Nc3ccc(C)cc3Cl)c2c1	none
Cn1c(=NC(=O)c2ccc(S(=O)(=O)N3CCCc4ccccc43)cc2)sc2cc(S(C)(=O)=O)ccc21	none
Cc1ccc(N2C(=O)/C(=C/c3cccnc3)SC2=S)cc1	Cruzain noTriton inconclusive
O=C(/C=C/Nc1ccc([N+](=O)[O-])cc1)c1ccc(Br)cc1	Cruzain noTriton 20µM
N#Cc1cc2c(=O)n3ccccc3nc2n(CCCN2CCOCC2)c1=O	Cruzain noTriton inconclusive, Cruzain inh Det 28.2µM
CCOC(=O)c1ccc(NC(=O)c2cc3sccc3n2Cc2ccc(Cl)cc2)cc1	Cruzain noTriton 10µM
Cn1nnc(C(O)CNCc2cccs2)n1 (stereo unspecified)	none
COc1cc(OC)c(NC(=O)Nc2c(C)n(C)n(-c3ccccc3)c2=O)cc1Cl	none
CCOC(=O)c1sc(NC(=O)CSc2nncs2)c(C(=O)OCC)c1C	Cruzain noTriton inconclusive
COc1cc(S(=O)(=O)N2CCC(c3nc4ccccc4s3)CC2)ccc1S(=O)(=O)N1CC(C)CC(C)C1 (stereo unspecified)	Cruzain noTriton 4µM
CC(=O)N1c2ccccc2C(=O)C1N1CCN(c2cc(Cl)ccc2C)CC1 (stereo unspecified)	none
CC1(C)N=C(N)NC(Nc2ccc(Br)cc2)=N1	Cruzain noTriton 20µM, Cruzain inh Det 16µM
COc1ccc(-c2nc(CSCC(=O)N3CCN(c4ccc(F)cc4)CC3)c(C)o2)cc1	Cruzain noTriton inconclusive
Cc1cc(/C=C2/SC(=S)N(c3ccc([N+](=O)[O-])cc3)C2=O)c(C)n1-c1cccnc1	Cruzain noTriton 16µM
Cc1ccc(CNC(=O)c2c(-c3cccc(Br)c3)noc2C)o1	none
Cc1cc(C)cc(-n2nnnc2SCC(=O)Nc2nc(-c3ccc(F)cc3)cs2)c1	Cruzain noTriton 25.1µM
O=[N+]([O-])c1ccc(N2CCN(S(=O)(=O)c3ccccc3)CC2)cc1NCC1CCCO1 (stereo unspecified)	none
O=C(N/N=C\c1ccc(F)cc1)c1cc(OCC(F)(F)F)ccc1OCC(F)(F)F	none
CCOc1ccc(N2CC(NC(=O)c3ccc(S(=O)(=O)N4CCCC4)cc3)CC2=O)cc1 (stereo unspecified)	none
CCOC(=O)c1cccc(NC(=O)c2cc3sccc3n2Cc2ccc(Cl)cc2)c1	none
O=C(NCc1ccc2c(c1)OCO2)C1CCN(c2ccc(S(=O)(=O)N3CCCC3)cc2)CC1	Cruzain noTriton 25.1µM
CCOc1cc(/C=N/N=C(\N)c2nonc2N)cc(Br)c1OCc1cccc2ccccc12	Cruzain noTriton 6.31µM
OCCCc1nc2ccccc2n1CCCCOc1ccccc1	none
O=C(CNc1cccc2ccccc12)N/N=C/C(Br)=C/c1ccccc1	none
c1ccc(CC2CCN(c3nc4ccccc4n4nnnc34)CC2)cc1	Cruzain noTriton 25µM
COc1ccc(S(=O)(=O)Nc2cc3c(cc2N2CCOCC2)n(C)c(=O)n3C)cc1	none
O=C(c1cccc(N2C(=O)C3CC=CCC3C2=O)c1)N1CCN(c2ccccc2)CC1 (stereo unspecified)	Cruzain noTriton 16µM, Cruzain inh Det 22µM
O[N+]1=CC=CCC1=S.On1ccccc1=S.[Zn]	Cruzain noTriton 2.51µM, Cruzain inh Det 3.16µM
Cc1oc2ncn(C)c(=O)c2c1C(=O)N1CCN(c2ccccc2F)CC1	none
O=C(CN(c1cccc(C(F)(F)F)c1)S(=O)(=O)c1ccc(Cl)c([N+](=O)[O-])c1)NCc1ccccc1	none
COCc1cc(C)nc2sc3c(c12)NC(c1ccc(NC(C)=O)cc1)N(c1ccc(C)cc1)C3=O (stereo unspecified)	Cruzain noTriton inconclusive
Cc1cccc(C2=NN(c3ccccc3)[C@@H](C(=O)N3CCOC3=O)[C@@H]2c2ccc(Cl)cc2)c1	Cruzain noTriton 22.4µM
COc1ccccc1N(Cc1cc2cccc(C)c2[nH]c1=O)C(=O)c1cccc(Cl)c1	none
CC(C)(C)Nc1nc(N2CCCC2)nc(N2CCCC2)n1	none
COc1ccc(Cn2nnnc2C(c2cccs2)N2CCN(c3ccccc3)CC2)cc1 (stereo unspecified)	none
COc1ccccc1C(=O)Nc1sc2c(c1C(=O)NCc1ccco1)CCCC2	Cruzain noTriton 7.9µM
CN1CCN(c2cc(-c3ccoc3)ncn2)CC1	none
CCc1nnc(NC(=O)c2ccc(-c3cccc(C(F)(F)F)c3)o2)s1	Cruzain noTriton 12.6µM
Cc1ccc(NC(=O)Cn2nnnc2-c2ccccc2N)cc1	none
NC(=O)CSc1nc2ccccc2n1Cc1ccccc1	none
